aSyn yeast inh: alpha-synuclein toxicity inhibition in yeast; Potency, µM (series often up to 46.1 µM), actives largely listed as activators; 370,000 compounds, 0.14% hits; Yeast expressing alpha-synuclein, growth rescue, BacTiter-Glo, 24 h; also: nearly all actives have a fitted effect of over 65% in size
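Galactose-induced alpha-syn yeast (OD600=0.02, raffinose-pregrown) + pinned cpd, 24 hr, 30 deg C; growth by BacTiter-Glo luminescence. Growth restoration scores as activation.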
TDP43 rescue: rescues yeast growth from TDP-43 toxicity; 410,000 compounds, 1.8% hits; Potency, µM (highest dose often 46.1 µM), most hits filed as activators; AID 652104; TDP-43 expressing yeast growth rescue, BacTiter-Glo, 24 h; also: nearly all actives have a fitted effect of over 50% in size
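Growth rescue of TDP-43-toxic yeast measured as ATP luminescence (BacTiter-Glo). Cells grown to mid-log in raffinose, induced in galactose at OD600=0.02, exposed to compound 24 hr at 30 deg C.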
Akt phos inh: Akt phosphorylation inhibition | 360,000 compounds, 0.32% hits | activity change, % for hits at 50 µM | Neuro2A IGF-stimulated pAkt S473 HTRF, 20 min; active compounds read low; in the data active = activity change below about -80%; inconclusive = mostly about -51% to -80%
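Single-point screen (50 µM final compound) in Neuro2A cells stimulated 20 min with 6 nM IGF at 37 deg C. After lysis, Ser473-phosphorylated Akt read by HTRF (ex 330 nm, em 615/665 nm) as the 665/615 ratio.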
Abeta yeast res: restores growth of yeast expressing A-beta42 peptide; 410,000 compounds, 0.063% hits; AID 1347071; Potency, µM (series often up to 46.1 µM), actives largely listed as activators; yeast expressing A-beta42, growth rescue, OD600, 48 h; response scale: 0% DMSO, 100% iron-clioquinol control; also: nearly all actives have a fitted effect of over 55% in size
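Yeast growth medium received pinned compounds, then yeast cells expressing toxic A-beta were added; plates incubated at 30 C for 48 hr. Growth read as absorbance at 600 nm, normalized to DMSO and equimolar FeCl3 plus clioquinol controls.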
FUS suppressor: suppressors of FUS proteinopathy in yeast; S. cerevisiae FUS-expressing, growth rescue, OD600, 24 h; Potency, µM (series often up to 76.6 µM), hits mostly activators; 390,000 compounds, 0.24% hits; also: nearly all actives have a fitted effect of over 55% in size
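Quantitative HTS measuring growth restoration of FUS-toxic yeast. Galactose-induced cells (OD 0.005) were exposed 24hr at 30C to compounds at several concentrations, then absorbance at 600 nm was recorded.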
A number is an active result; n = inactive; u = inconclusive; x = not tested or not shown. Only some compounds are listed: those with a hit (about 2.3% of all), similar ones and a draw of the others. Unless noted, calls follow the shape of the dose curve; as a rule, active = well fitted curve in the direction sought with a large enough effect; inconclusive = small, poorly fitted or top-dose-only effect, or another doubt; inactive = no such curve, though single readings can be large; an effect the other way counts as inactive or inconclusive.

SMILES	aSyn yeast inh	TDP43 rescue	Akt phos inh	Abeta yeast res	FUS suppressor
CCOC(=O)Cn1c(C2CC(=O)N(c3ccc(C)cc3)C2)nc2ccccc21 (configuration not stated)	x	n	x	n	n
CCOC(=O)c1c(C)n(C)c2ccc(OCC(O)Cn3nc(C)c(Br)c3C)cc12 (configuration not stated)	n	16µM	n	n	u
CCc1ccc(-c2cc(C)no2)cc1S(=O)(=O)Nc1ccc(Cl)cc1	x	22µM	x	n	u
Cc1nn(-c2ccccc2)c2c1N(CCCC(=O)NCc1ccc(OC(C)C)cc1)C(=O)CS2	x	28µM	x	n	n
Nc1cc2c(cc1C(=O)c1ccccc1F)OCCO2	n	18µM	n	n	n
CCn1c(=O)c2cc(C(=O)NC3CCCCCC3)sc2c2ccccc21	x	16µM	x	n	n
Cc1ccc(-c2ccc(CN3C(C)C(=O)N(Cc4cn(Cc5ccco5)nn4)CCS3(=O)=O)cc2)cc1 (configuration not stated)	u	u	n	n	u
Cc1cccc(S(=O)Cc2ccc(C(=O)NC3CCCCCC3)o2)c1 (configuration not stated)	x	n	x	n	n
Cc1ccc(NC(=O)COc2ccc(/C=C3/SC(=Nc4ccccc4)N(Cc4cccnc4)C3=O)cc2)cc1	n	n	-106%	n	n
Cc1ccc(-c2cc(-c3nnc(SCC(=O)NC4CCCCC4)n3N)[nH]n2)cc1	x	x	x	x	n
Cc1cc(C(=O)CSc2ccc3c(c2)OCCO3)c(C)n1C1CC1	n	20µM	n	n	n
Cn1cc(C(=O)Nc2cccc(F)c2)cn1	n	n	-122%	n	n
Cc1noc(C)c1COC(=O)Cc1ccc(Cl)c(Cl)c1	n	10µM	n	n	n
CCOC(=O)c1cc2c(=O)n3ccccc3nc2n(CCCOC)c1=NC(=O)c1cc2ccccc2o1	x	n	x	n	n
O=C(CSc1ccc(-c2cccs2)nn1)N1CCCCCC1	n	18µM	n	u	x
Cc1cc(NC(=O)CN2C(=O)C(C)(C)c3ccccc32)ccc1Br	x	n	x	n	n
O=C1[C@@H]2C(c3ccccc3Cl)=NO[C@@H]2C(=O)N1Cc1ccccc1	n	14.1µM	n	u	n
CC(C)c1ccc(Nc2c(-c3ccsc3)nc3ccc(Cl)cn23)cc1	x	n	x	n	n
O=C(c1cc(-c2ccc(O)cc2)on1)N1CCc2ccccc2C1	n	14µM	n	n	n
CCn1nc(C(=O)Nc2ccccc2C)c(Cl)c1Cl	n	n	n	n	n
Cc1cccc(Oc2ccc(S(=O)(=O)N3CCCCC3)cc2NC(=O)C2=COCCO2)c1	n	n	n	n	28.2µM
COc1cccc(Cc2nc3ccccc3nc2SCC(=O)N2CCN(c3ccccc3)CC2)c1	x	n	x	n	n
COc1cc(F)ccc1-c1csc(C(O)c2ccccc2)n1 (configuration not stated)	n	35.5µM	n	n	u
COc1ccc(/C=C/C(=O)c2ccc3c(c2)OCCO3)cc1[N+](=O)[O-]	n	12.6µM	n	n	n
Cc1nn(-c2ccccc2)c2c1N(CCCC(=O)NCc1ccc(Cl)cc1)C(=O)CS2	x	20µM	x	n	u
SMILES	aSyn yeast inh	TDP43 rescue	Akt phos inh	Abeta yeast res	FUS suppressor
O=C(Nc1c(-c2ccccc2)nc2sccn12)c1ccccc1	n	u	-106%	n	n
COc1ccc(NCc2ccc([N+](=O)[O-])s2)cc1	n	u	n	n	n
OC(c1ccccc1)c1nc(-c2cc3ccccc3o2)cs1 (configuration not stated)	n	14.1µM	n	n	n
COc1ccc(Cn2c(SCc3ccc(C(=O)NC4CCCCC4)cc3)nc3cccnc32)cc1	x	n	x	n	n
O=C(c1ccccc1Br)N(Cc1ccco1)C1CCS(=O)(=O)C1 (configuration not stated)	x	n	x	n	n
Nc1ccc(S(=O)(=O)N2CCOCC2)cc1	n	x	x	x	x
NC(=S)N/N=C/c1cccc(Br)c1	n	20µM	n	n	n
C/C=C/C1=CC(=O)C[C@H](c2ccc3c(c2)OCO3)C1	n	11.2µM	n	n	n
CCN(C(=O)C1CCCN(c2ncnc3c2nc2n3CCCCC2)C1)c1cccc(Cl)c1 (configuration not stated)	n	25µM	x	n	u
COC(=O)c1ccc(NC(=O)CCn2cnnn2)c(C)c1	n	n	x	n	n
CC(=O)c1ccc(OC(=O)CN2C(=O)c3ccccc3C2=O)cc1	n	n	n	n	n

Source: PubChem BioAssay
